Bioassay records (PubChem)
The full list was thinned out, with hits kept by preference.
ST2 inh = inhibitors of human ST2 (IL1RL1) binding to IL-33, primary screen, biochemical, AlphaLISA; Interleukin-1 receptor-like 1 (Homo sapiens), Q01638; hit rate 2.3% among 78,000; AlphaLISA ST2-Fc/biotin-IL-33 interaction, 1 h; inhibition, % for hits at 17 µM; in the data active means inhibition above about 30%
Target sequence (Q01638 whole entry, looked up): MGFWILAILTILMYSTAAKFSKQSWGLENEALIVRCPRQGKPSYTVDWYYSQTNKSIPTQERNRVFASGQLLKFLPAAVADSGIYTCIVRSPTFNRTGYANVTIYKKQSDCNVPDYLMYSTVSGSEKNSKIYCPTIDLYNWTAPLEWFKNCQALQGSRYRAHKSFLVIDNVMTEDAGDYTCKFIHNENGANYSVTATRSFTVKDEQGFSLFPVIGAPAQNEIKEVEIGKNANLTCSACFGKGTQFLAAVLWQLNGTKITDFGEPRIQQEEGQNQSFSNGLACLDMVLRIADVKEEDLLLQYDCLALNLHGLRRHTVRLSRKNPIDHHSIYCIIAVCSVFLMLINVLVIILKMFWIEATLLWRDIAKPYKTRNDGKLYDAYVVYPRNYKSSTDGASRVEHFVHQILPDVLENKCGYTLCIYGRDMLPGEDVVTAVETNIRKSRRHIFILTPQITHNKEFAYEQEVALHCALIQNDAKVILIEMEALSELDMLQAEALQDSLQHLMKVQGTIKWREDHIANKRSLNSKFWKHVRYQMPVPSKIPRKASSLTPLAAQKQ
* marks the source's active call; other numbers are inactive results; i = inactive; ! = repeats disagree.

SMILES | ST2 inh
OCCn1c(-c2ccc(I)cc2)csc1=Nc1ccccc1 | 42.0%*
CC(C)c1ccc(Nc2nnc(Cc3ccccc3Cl)c(=O)[nH]2)cc1 | i
CN(Cc1cccc(-n2cccn2)c1)Cc1nc(-c2ccc(C(F)(F)F)cc2)no1 | i
CC1=C(C(=O)Nc2cc(C)ccn2)C(c2ccccc2)C2=C(CC(C)(C)CC2=O)N1 (stereo not drawn) | i
O=C(O)C1(O)CCN(c2nccc3ccccc23)CC1 | i
C=CCn1c(CCCNC(=O)CC)nc2ccccc21 | i
COc1ccccc1NC1=CC(=NS(=O)(=O)c2cccs2)c2ccccc2C1=O | 90.0%*
CC1=CC(=NS(=O)(=O)c2ccc([N+](=O)[O-])cc2)C=C(C)C1=O | i
O=C(NCCSc1c[nH]c2ccccc12)c1cc2ccccc2oc1=O | i
COc1ccc(CN2CCC(n3nccc3NC(=O)c3ccccc3C)CC2)cc1 | i
COc1ccc(OCC(=O)Nc2ccc(C)c(OCc3cc(=O)n4ccc(C)cc4n3)c2)cc1 | i
Cc1ccc(S(=O)(=O)N2CCSC2c2ccccc2Cl)c(C)c1 (stereo not drawn) | i
O=c1c2ccccc2nc(/C=C/c2ccc([N+](=O)[O-])o2)n1Cc1ccccc1 | i
O=C1c2ccc([N+](=O)[O-])cc2C(=O)N1CN1CCCCC1 | i
Cc1cc(C)n(-c2ccc3cccc([N+](=O)[O-])c3n2)n1 | i
COc1ccc(C2C(C#N)=C(N)N(c3ccc(Br)cc3)C3=C2C(=O)CCC3)cc1 (stereo not drawn) | i
CC(C)Cc1c(C#N)c(N)nc(SC(C(N)=O)c2ccccc2)c1C#N (stereo not drawn) | i
COc1ccc(Nc2nc3ccc(F)cc3s2)cc1 | i
O=C(Cn1cnc2c(cnn2-c2ccc(Cl)cc2)c1=O)Nc1ccc(Br)cc1 | i
O=C(CN1C(=O)S/C(=C\c2ccccc2OCc2cccc(F)c2)C1=O)N1CCOCC1 | 30.0%*
N#Cc1nc(COc2ccccc2F)oc1N1CCCC1 | 53.0%*
COc1ccc(OC)c(NC(=O)c2cc3ccccc3o2)c1 | i
COc1ccc(CNc2ncnc(NCc3ccc(OC)cc3)c2[N+](=O)[O-])cc1 | i
COc1ccc(N2C(=O)C(N3C(=O)c4ccccc4C3=O)C2c2cccc(OC)c2)cc1 (stereo not drawn) | i
CCCCNC(=O)c1cn(C)c(=O)c2c1c1ccccc1n2C | i
SMILES | ST2 inh
COc1ccc(NC(=O)c2ccc(Br)cc2)c([N+](=O)[O-])c1 | i
COc1cccc(CC(=O)NCc2cnn3ccccc23)c1 | 33.0%*
CCC(NC1CCN(c2ccc(C(=O)NC3CCCC3)cc2)CC1)c1nc2ccc(C)cc2[nH]1 (stereo not drawn) | i
Cc1ccc(NC(=O)CCCC(=O)O)nc1 | i
CC(NS(=O)(=O)c1ccc(Cl)cc1)C(c1cccs1)N1CCN(c2ccccc2)CC1 (stereo not drawn) | i
COc1cc([N+](=O)[O-])cc(C=Nc2ccc3oc(-c4ccccc4C)nc3c2)c1O | i
CC(=O)N1c2c(cc(Br)cc2S(=O)(=O)Nc2cccc(F)c2)CC1C (stereo not drawn) | i
Cc1ccc2c(c1)N(CC(=O)N1CCN(C)CC1)C(=O)CO2 | i
O=C(/C=C/c1ccccc1)CC(O)CCc1ccccc1 (stereo not drawn) | i
CCOc1ccc(NC(=O)C(Cc2ccccc2)N2C(=O)c3ccccc3C2=O)cc1 (stereo not drawn) | i
COc1ccc(S(=O)(=O)N2CCN(c3nc(C)cc(Nc4ccccc4)n3)CC2)cc1C | 34.0%*
CC(=O)N1c2ccccc2NC2=C(C(=O)CCC2)C1c1ccc(Cl)c(Cl)c1 (stereo not drawn) | i
COc1ccc(/C=C2\C(=O)N(c3ccccc3)N=C2C)cc1[N+](=O)[O-] | i
Fc1ccccc1OCCN1CCNCC1 | i
CCN(CCc1ccccc1)CCN(C)C | i
CCC(=O)N1CCc2cc(S(=O)(=O)NC(C(=O)NC3CCCCCC3)C(C)C)ccc21 (stereo not drawn) | i
Cn1c(C(O)(c2ccccc2)c2nc3ccccc3n2C)nc2ccccc21 | i
CC(C)C(NS(=O)(=O)c1cccc(C(=O)O)c1)C(=O)O (stereo not drawn) | i
CN(CCC1CCOCC1)C(=O)CC1C(=O)NCCN1Cc1cccc2ccccc12 (stereo not drawn) | i
CC(=O)Nc1cccc(N(C)C)c1 | i
COC(=O)[C@@H](NC(=O)CCC1(Cc2ccc(OC)cc2F)CCC(=O)N1)C(C)C (stereo partly drawn) | i
CCn1cc(C(=O)NCc2ccco2)c(=O)c2cc(S(=O)(=O)N3CCCCC3)ccc21 | i
O=C(Nc1ccc2c(c1)OCO2)c1ccc(NS(=O)(=O)c2cccs2)cc1 | i
NC(=O)[C@H](Cc1ccc(O)cc1)NC(=O)C1=C[C@@H](NC(=O)c2cnccn2)[C@@H](O)[C@H](O)C1 | 44.0%*
CN(C)/C=C/c1c(C#N)c2ncnc(-c3ccccc3)c2n1Cc1ccccc1 | i
SMILES | ST2 inh
Cc1nnsc1CN(C)CC(=O)NC1CCCCCCC1 | i
O=C1CC(N2CCN(Cc3ccc(Cl)cc3)CC2)C(=O)N1c1ccc(F)cc1 (stereo not drawn) | i
O=C(O)CCC(=O)Nc1ccc(C(=O)O)cc1 | i
CC1(C)CC(=O)C(C(C2=C(O)CC(C)(C)CC2=O)c2ccc([N+](=O)[O-])s2)C(=O)C1 (stereo not drawn) | 30.0%*
Nc1ccc2[nH]c3ccccc3c2c1 | 66.0%*
CC1=C(C(=O)N2CCC(Oc3cccc(C(=O)NCc4ccccn4)c3)CC2)OCCO1 | i
O=C(C[C@@H]1CCNC[C@@H]1Cc1cc(COc2ccccc2)on1)N1CCN(c2ccccc2)CC1 | 42.0%*
CCN1CCn2c(C)nc(C(=O)Nc3cnc4n3CCCC4)c2C1=O | i
O=C(C1CC(Cc2ccc(F)cc2)=NO1)N1CCCC(COc2ccccc2F)C1 (stereo not drawn) | i
O=C(NCCOc1ccccc1Cl)c1ccccc1I | i
COc1ccc(-c2c(C#N)c(N)nc(OC)c2C#N)c(OC)c1 | i
COC(=O)C1=C(NC(=O)c2ccccc2Br)CCS1 | 31.0%*
c1cncc(-c2nnc([C@H]3CCN(Cc4cccs4)C3)o2)c1 | i
O=C(O)c1cc(-c2c[nH]c3ccccc23)n[nH]1 | i
COc1ccc(/C=C2\N=C(c3cccc(C)c3)OC2=O)c(OC)c1OC | 48.0%*
COc1cc(CCCO)cc(-c2cc(CCCO)cc(OC)c2O)c1O | i
COc1ccc(CNc2ccccc2[N+](=O)[O-])cc1 | 38.0%*
CCn1c(=O)n(-c2ccc(C)c(C)c2)c2nc(-c3c(C)cc(C)cc3C)nc(C(N)=O)c21 | i
COc1ccccc1N1CCN(Cc2ccc(C(=O)O)cc2)CC1 | i
CNC(=O)CN1C(=O)/C(=C\c2ccc(C(F)(F)F)cc2)Sc2ccccc21 | i
CC(C)(C)NC(=O)C1CCCN1S(=O)(=O)c1cccc2nsnc12 (stereo not drawn) | i
O=C(O)c1cccnc1SC1CC(=O)N(c2ccc(N3CCOCC3)cc2)C1=O (stereo not drawn) | i
O=C1C=C(Nc2ccc(O)cc2)C(=O)c2ccccc21 | 42.0%*
COc1ccc(N2CSC3=C(C#N)C(c4cc(OC)ccc4OC)CC(=O)N3C2)cc1 (stereo not drawn) | i
COc1cccc(OCCOc2ccc(/C=C3/C(=O)N(c4ccccc4)N=C3C)cc2OC)c1 | 43.0%*
CCN(CC)CCN1C(=O)C(=O)C(=C(O)c2ccccc2)C1c1ccc(N(C)C)cc1 (stereo not drawn) | i
CCCOc1ccc(C(=O)N2CCOCC2)cc1OC | i
